Assay outcomes (PubChem BioAssay)
CYP2C9 inh: inhibitors of human CYP2C9 | P11712 | CYP2C9 Supersomes, luciferin-H conversion, luminescence | inhibition, % at 5 µM | hit rate 20% among 96,000;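 active means blocking of liver enzyme CYP2C9 beyond about 50% at 5 µM, limit read from the data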
Target sequence (P11712 whole entry, looked up): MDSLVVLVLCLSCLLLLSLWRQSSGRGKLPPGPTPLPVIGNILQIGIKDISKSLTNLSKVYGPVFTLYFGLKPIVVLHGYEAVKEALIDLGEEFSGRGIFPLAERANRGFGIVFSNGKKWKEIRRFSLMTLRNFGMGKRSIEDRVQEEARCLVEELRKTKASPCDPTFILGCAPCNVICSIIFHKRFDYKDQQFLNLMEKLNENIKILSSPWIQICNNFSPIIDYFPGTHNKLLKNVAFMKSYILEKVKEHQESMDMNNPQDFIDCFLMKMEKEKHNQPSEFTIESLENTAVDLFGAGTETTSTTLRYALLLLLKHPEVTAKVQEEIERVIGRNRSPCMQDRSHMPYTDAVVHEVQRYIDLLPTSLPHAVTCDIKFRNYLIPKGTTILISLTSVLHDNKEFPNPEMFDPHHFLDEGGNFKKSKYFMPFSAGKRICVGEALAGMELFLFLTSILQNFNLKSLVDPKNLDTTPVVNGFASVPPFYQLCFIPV
Measles CPE: protection of cells from measles virus; Measles virus-infected cells, CPE protection, absorbance; protection (pct of control), % at 4 µM; hit rate 1.5% among 140,000; AID 841; in the data active means protection mostly above about 24%, no sharp cut-off; inactive means mostly below about 26%
CYP2C19 activ: increases human CYP2C19 enzyme activity; recombinant CYP2C19, luciferin-H EGE luminescence; active compounds read high; 0 = fully inhibited enzyme, 1 = untreated enzyme; P33261; AID 1025; 96,000 tested, under 10 active; activation factor at 5 µM;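 active means activation factor of at least 2 at 5 µM in the primary screen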;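 further: 0 = wells with 2.5 mM tranylcypromine and 1 = vehicle-only wells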
CYP2C19 inh: blocks human cytochrome P450 2C19 | inhibition, % at 5 µM | CYP2C19 Supersomes, luciferin-H EGE luminescence, 30 min | hit rate 21% among 96,000 | P33261;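 active means CYP2C19 inhibition above a set limit at 5 µM in the primary screen, cut at about 50% in these data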;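 further: plate controls were negative control wells for no effect and 2.5 mM tranylcypromine positive control for full effect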
CYP2C9 act: activators of human CYP2C9; recombinant CYP2C9, luciferin-H conversion, luminescence; active compounds read high; factor 1 = untreated enzyme, 0 = blocked; activation factor at 5 µM; hit rate 1.4% among 96,000; P11712;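 active means activation factor of 2 or more for CYP2C9 at a 5 µM dose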;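 further: 0 = sulfaphenazole-blocked wells and 1 = vehicle-only wells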
Active calls of the source: *; i = inactive; . = not tested or not shown. Only some compounds are listed: those with a hit (about 22% of all), similar ones and a draw of the others.

SMILES	CYP2C9 inh	Measles CPE	CYP2C19 activ	CYP2C19 inh	CYP2C9 act
CCC(CC)C(=O)Nc1ccc(Cl)c(Cl)c1	38.2	13.3	0.3	66.8*	0.6
O=C1CC(c2ccc(Cl)cc2)n2nc(NS(=O)(=O)c3ccc(F)cc3)nc2N1 (configuration not stated)	-15.6	2.0	1.2	-17.8	1.2
Cc1ccc(OCC(=O)NNc2c3ccccc3nc3ccccc23)cc1	.	0.6	.	.	.
COc1cc(/C=N/NC(=O)c2cccnc2)ccc1OS(=O)(=O)c1ccc(F)cc1	83.4*	6.9	0.3	66.7*	0.2
CCC(=O)Nc1ccc2c(c1)ncn2-c1ccccc1	11.1	7.2	1	4.7	0.9
Cc1cc(C)n2cc(CSc3nc4ccccc4[nH]3)nc2n1	.	2.3	.	.	.
O=C(CSc1nc2ccccc2c(=O)n1Cc1ccco1)NCc1ccco1	.	13.2	.	.	.
COc1ccc(NC(=O)c2ccc(-n3cccn3)nc2)c(OC)c1	2.3	26.6	1	0.9	1
CCN1CCN(C(c2cccs2)C(C)NC(=O)c2cccc(OC)c2OC)CC1 (configuration not stated)	-4.7	12.2	1.1	-8.6	1
COc1ccc(OC)c2sc(NC(=O)C(C)C)nc12	69.8*	3.6	0.5	45.7	0.3
O=C(CN(CCCN1CCOCC1)C(=O)Cn1nnc(-c2ccc(F)cc2)n1)NC1CCCCC1	-17.2	1.3	1.1	-12.0	1.2
O=C1c2ccccc2S(=O)(=O)N1CCOc1ccccc1	49.5	0.5	0	97.8*	0.5
Fc1ccc(NCc2cn3ccccc3n2)cc1	29.4	6.3	0.2	84.3*	0.7
COC(=O)CCC(=O)NNC(=O)c1ccc(Br)cc1	-10.5	2.8	1.1	-9.8	1.1
COc1cccc(-c2nnc3sc(-c4ccc(C)cc4)nn23)c1	27.8	3.3	0.9	12.6	0.7
CC(C)(C)c1nc(SCC(=O)NCc2ccco2)c2ccccc2n1	65.4*	6.1	0.1	93.9*	0.3
Cc1ccc(-c2nnn(CC(=O)N3CCN(c4nc5ccccc5s4)CC3)n2)cc1	12.0	3.9	0.8	18.5	0.9
CN(CC(=O)NCc1cccs1)S(=O)(=O)c1cccc2nsnc12	-24.7	3.8	0.2	82.6*	1.2
Cc1ccc(SC(C)C(=O)Nc2ccc(S(=O)(=O)N3CCOCC3)cc2)cc1 (configuration not stated)	60.5*	3.0	0.6	36.7	0.4
CCCCCCNc1nc(NCc2ccco2)nc(OCC)n1	78.8*	3.1	0.3	70.6*	0.2
COc1ccccc1N1CCN(C(=O)CSc2ccccc2)CC1	45.7	2.2	0.6	43.6	0.5
N#Cc1nc(-c2ccc(OCc3ccccc3)cc2)oc1NCCN1CCOCC1	47.6	3.5	0.6	40.9	0.5
CC(=O)N(Cc1cc(=O)[nH]c2ccccc12)c1ccc(C)cc1	64.3*	27.2	0.5	51.1*	0.4
Cc1ccc(S(=O)(=O)c2nc(-c3ccccc3)oc2NCc2cccnc2)cc1	72.9*	23.1	0.2	77.3*	0.3
CCCCn1cnc2cc(NCc3ccncc3)ccc21	62.4*	3.9	0.4	55.9*	0.4
SMILES	CYP2C9 inh	Measles CPE	CYP2C19 activ	CYP2C19 inh	CYP2C9 act
O=C(C1CC1)N1CCc2cc(Br)cc(S(=O)(=O)N3CCCCCC3)c21	21.3	21.1	0.1	90.2*	0.8
CC(Oc1ccc(Cl)cc1Cl)C(=O)NC(=S)N1CCc2ccccc21 (configuration not stated)	.	3.7	.	.	.
COc1cc(-c2noc(-c3ccccc3C(=O)NCc3ccco3)n2)cc(OC)c1OC	50.2*	12.2	0.9	11.3	0.5
CCOC(=O)C1=C(C)OC(N)=C(C#N)C1c1ccsc1 (configuration not stated)	21.2	6.3	0.4	62.8*	0.8
COC(=O)c1cc(=O)n(Cc2ccc3c(c2)OCO3)c(=Nc2ccccc2)s1	68.2*	11.5	0.8	16.7	0.3
CCC(C)[C@H](NC(=O)NCc1ccc(Cl)cc1)C(=O)OC (some centres not stated)	22.5	9.8	0.5	51.8*	0.8
C=C(C)C(=O)OCCCCCCOc1ccc(C(=O)O)cc1	34.6	3.4	0.7	26.7	0.7
CCCCCCC(=O)Nc1ccc(C(=O)N2CCCC2)cc1	-7.8	12.4	1	2.2	1.1
OC(COc1ccc2c(c1)CCC2)CN1CCN(c2ccccc2F)CC1 (configuration not stated)	-2.4	17.1	0.5	51.4*	1
N#Cc1nc(-c2ccc(OCc3ccccc3)cc2)oc1NCc1ccco1	32.0	5.1	0.7	29.8	0.7
N/C(=N\OC(=O)c1cccc(Cl)c1)c1ccccn1	.	23.2	.	.	.
CCOC(=O)C1=C(C)NC(C)=C(C(=O)OCC)C1c1cc2ccc(C)cc2[nH]c1=O	53.5*	3.1	0.7	25.1	0.5
